Shown are actives, neighbours in structure and some others; about 7.3% of the full set was active somewhere.
Rab9 promoter act = qHTS Assay for Rab9 Promoter Activators; Huh7 Rab9 promoter-luciferase reporter, luminescence, 24 h; Potency, µM (doses to about 9.22 µM), for the others: top-dose activation, negative = inhibition, most hits filed as activators; actives 2.8% (n = 320,000); note: % of control where 0% means no effect; nearly all actives have a fitted effect of over 60% in size
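Huh7 cells stably carrying Rab9 promoter–luciferase reporter, plated 1500 cells/well, compound added after 2 h and incubated 24 h at 37 °C; luciferase luminescence then read after 10 min with detection reagent.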
FLuc counter = qHTS profiling assay for firefly luciferase inhibitor/activator using purifed enzyme and Km concentrations of substrates (counterscreen for miR-21 project); purified FLuc, Km substrates, luminescence inhibition; Potency, µM (series often up to 57.5 µM), for the others: at the top dose activity change, negative = inhibition, usual class: inhibitors; actives 6.9% (n = 360,000);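 note: plate controls were vehicle for no effect and reference inhibitor for full effect; nearly all actives have a fitted effect of over 55% in size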
Target sequence (P08659 whole entry, looked up): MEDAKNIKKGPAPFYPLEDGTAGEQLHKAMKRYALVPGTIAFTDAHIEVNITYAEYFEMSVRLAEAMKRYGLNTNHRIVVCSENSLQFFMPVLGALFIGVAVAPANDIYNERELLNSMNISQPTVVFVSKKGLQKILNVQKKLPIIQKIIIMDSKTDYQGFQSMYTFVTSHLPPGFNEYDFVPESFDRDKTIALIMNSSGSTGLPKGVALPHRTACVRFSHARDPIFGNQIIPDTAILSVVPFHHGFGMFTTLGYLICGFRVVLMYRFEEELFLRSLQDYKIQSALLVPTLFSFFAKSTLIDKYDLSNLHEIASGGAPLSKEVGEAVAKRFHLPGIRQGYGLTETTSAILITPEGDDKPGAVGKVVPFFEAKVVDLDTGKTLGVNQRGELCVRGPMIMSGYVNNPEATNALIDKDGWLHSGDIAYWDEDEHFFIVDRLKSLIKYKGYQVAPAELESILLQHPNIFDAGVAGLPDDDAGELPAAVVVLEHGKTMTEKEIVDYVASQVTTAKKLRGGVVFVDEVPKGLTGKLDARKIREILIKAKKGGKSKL
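Purified P. pyralis luciferase, 10 nM final, with Km-level 10 uM D-luciferin and 10 uM ATP in 50 mM Tris acetate pH 7.5, 10 mM Mg acetate, 0.01% Tween-20, 0.05% BSA; 6-point qHTS titration about 60 µM downward; luminescence read.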
NPC1 prom act = qHTS Assay for NPC1 Promoter Activators; Huh7 NPC1 promoter luciferase reporter, 24 h; Potency, µM (doses to about 9.22 µM), inactives show top-dose activation, usual class: activators; actives 2.4% (n = 320,000); AID 485313, 2010; note: % of control where 0% means no effect; nearly all actives have a fitted effect of over 60% in size
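Luminescence read-out of NPC1 promoter-driven luciferase in stably transfected Huh7 cells; compounds delivered in DMSO and left 24 h at 37C, 5% CO2, qHTS titration format.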
ELG1 genotox = qHTS screen for small molecules that induce genotoxicity in human embryonic kidney (HEK293T) cells expressing luciferase-tagged ELG1. HEK293T ELG1-luciferase reporter, luminescence, 16 h. AID 504466, 2011. actives 1.3% (n = 330,000). Potency, µM (top dose mostly 46 µM), for the others: at the highest dose activity change, positive = activation, usual class: activators; note: % of control where 0% means no effect; nearly all actives have a fitted effect of over 60% in size
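DMSO vehicle served as control against compound-treated ELG1-luciferase HEK293T cells; exposure lasted 16 hr at 37 °C and 5% CO2, followed by ONE-Glo luminescence detection after 30 min.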
SMN2 splice up = qHTS Assay for Enhancers of SMN2 Splice Variant Expression; HEK293 SMN2-luciferase splicing reporter, luminescence, 30-36 h; Potency, µM (series often up to 46.1 µM), for inactives: top-dose activity change, positive = activation, actives largely listed as activators; actives 2.8% (n = 210,000); AID 1458, 2008; note: % of control where 0% means no effect; nearly all actives have a fitted effect of over 55% in size
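HEK293 cells carry an SMN2 […]–luciferase reporter in which exon 7 inclusion puts luciferase in frame. Cells were plated 10-12 h before compound addition, then incubated 30-36 h at 37C. ONE-Glo luminescence was read; sodium butyrate at 4.5 mM final served as control.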
KinaseGlo FLuc = Counterscreen for Luciferase (Kinase-Glo TM) Inhibition. AID 1379, 2008. Kinase-Glo luciferase, ATP luminescence, 8 min. Luciferin 4-monooxygenase (Photuris pensylvanica), Q27757. actives 0.28% (n = 200,000). Potency, µM (highest dose often 38.3 µM), inactives show top-dose activity change, negative = inhibition, hits mostly inhibitors; note: % is set by controls: 0 for no effect and ±100 for the full control effect; nearly all actives have a fitted effect of over 60% in size
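Inhibition of Kinase-Glo luciferase light generation was assessed at 10 uM ATP in pH 7.2 imidazole buffer, with luminescence measured after eight minutes at ambient temperature.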
An asterisk follows results filed as active; u = inconclusive; x = not tested or not shown; [ ] = remark or other dose. Calls come from the whole dose curve; as a rule, active = well fitted curve in the direction sought with a large enough effect; inconclusive = small, poorly fitted or top-dose-only effect, or another doubt; inactive = no such curve, though single readings can be large; an effect the other way counts as inactive or inconclusive. Potency is the fitted concentration of half-maximal effect.

SMILES	Rab9 promoter act	FLuc counter	NPC1 prom act	ELG1 genotox	SMN2 splice up	KinaseGlo FLuc
CC(C)[C@H](NC(N)=O)C(=O)Nc1ccc(Oc2ccccc2)cc1	-1%	-2%	-2%	-6%	-15%	-1%
Fc1ccccc1/C=N/Nc1ccc(Cl)nn1	u	11µM*	u	u	x	x
Cn1c(=O)c2sccc2n2c(CCC(=O)N3CCN(c4ccc(F)cc4)CC3)nnc12	x	-1%	x	x	1%	x
COc1ccc(-c2nnc(SCC(=O)/C(C#N)=C(\C)N)o2)cc1	26%	0.95µM*	0.71µM*	1µM*	4.5µM*	-5%
Cc1cccc(C(=O)Nc2cccc(-c3cnc4ccccc4n3)c2)c1	-4%	2%	3%	4%	11%	8%
CCCSc1nc2c3c(sc2c(=O)[nH]1)CC(C)(CC)OC3 (stereo unspecified)	3%	5.4µM*	5%	4%	9%	4%
Cc1cc(C(=O)CSc2nc3ccccc3c(=O)[nH]2)c(C)n1C	u	u	u	14µM*	35µM*	0%
COc1ccc(-n2ncc3c(N4CCCCC4)ncnc32)cc1	u	0.17µM*	-17%	0.065µM*	-111%	u
Cc1ccc(NC(=O)c2snc3ccc(Cl)cc23)cc1C	u	12µM*	9%	18%	11µM*	0%
O=C(CSc1nc(=O)[nH]c2c1CCCC2)Nc1ccc(Cl)c(Cl)c1	x	-17%	x	x	x	x
COc1ccc2c(c1)cc1c(=O)n(CC(=O)NCCc3ccccc3)nc(C)n12	x	0%	x	x	5%	x
CC(Cc1ccccc1)NC(=O)c1cc2ccccc2o1 (stereo unspecified)	2.5µM*	u	3.2µM*	u	x	x
COc1cccc(NC(=O)c2oc3ccc(S(=O)(=O)N4CCC5(CC4)OCCO5)cc3c2C)c1	x	1%	x	x	x	x
O=C(Nc1ccc2c(c1)OCO2)c1ccc(Cl)nc1	28%	u	26%	u	28%	-7%
Cc1c(-c2ccccn2)c(=O)[nH]n1-c1ccc(F)cc1	0.5µM*	3µM*	3.5µM*	u	5.6µM*	-2%
COc1cccc(NC(=S)N2CCC(c3ccc(C)cc3)C2)c1 (stereo unspecified)	u	13µM*	29%	7%	x	x
O=C1C(Cl)=C(Nc2ccc(S(=O)(=O)Nc3ccccn3)cc2)C(=O)c2ccccc21	x	x	x	x	-22%[9.22 µM]	-5%[7.66 µM]
O=C(/C=C/Nc1ccc(F)c(Cl)c1)c1ccco1	0%	5.4µM*	1%	4.1µM*	u	-9%
C/C(=N\NS(=O)(=O)c1ccc([N+](=O)[O-])cc1)c1ccc2c(c1)OCO2	6%	-2%	-3%	2%	x	x
O=C(Nc1nnc(-c2ccccc2Cl)o1)c1cccnc1	u	19µM*	u	u	u	-6%
COc1ccc(-c2n(CC(=O)OC3CC(C)CCC3C(C)C)c3ccccc3[n+]2C)cc1 (stereo unspecified)	-12%	-8%	-9%	-3%	x	3.5µM*
CCN=c1scc(C)n1/N=C/c1ccsc1	3.2µM*	17µM*	3.2µM*	u	u	-2%
CN(C)S(=O)(=O)c1cccc(C(=O)Nc2ccccc2)c1	18%	u	20%	0%	7%	-1%
O=C(O)c1ccc(N/N=C/c2cccc(F)c2)cc1	0.5µM*	2.4µM*	0.5µM*	u	1µM*	-16%
Cc1ccc(CC(=O)Nc2ncc([N+](=O)[O-])s2)cc1	u	15µM*	u	18%	13µM*	0%
SMILES	Rab9 promoter act	FLuc counter	NPC1 prom act	ELG1 genotox	SMN2 splice up	KinaseGlo FLuc
COc1ccc(NC(=O)c2cc3c(s2)-c2c(C)cccc2OC3)c(OC)c1	x	-10%	x	x	-6%	x
Cc1cc(=O)[nH]c2nnc(SCC(=O)Nc3ccc(F)cc3F)n12	x	-4%	x	x	x	x
FB(F)F	x	x	x	x	25%	x
COc1cccc2c1cc1c(=O)n(CC(=O)NCc3ccc(N(C)C)cc3)nc(C)n12	x	4%	x	x	21%	x
CC1=NN(c2ccccc2)C(=O)/C1=C\c1sccc1C	-2%	7.6µM*	-5%	4%	x	x
Cc1cccc(C)c1NC(=O)/C(C#N)=C/c1cccs1	15%	0%	-8%	2%	-6%	-1%
COc1ccccc1C(=O)Nc1ccc(Br)c2cccnc12	10%	12µM*	14%	-7%	x	x
CCOC(=O)c1ccc(NC(=O)CSc2cc(-c3ccccc3)nc(C)n2)cc1	x	-14%	x	x	x	x
CC(=O)c1ccc(S(=O)(=O)Nc2cccc(-c3ccc4nncn4n3)c2)cc1	3%	7%	-3%	1%	22%	7%
COc1ccccc1/C=C/C=N/NC(=O)c1ccco1	u	17µM*	u	u	x	x
O=C(NC(=S)Nc1cc([N+](=O)[O-])ccc1O)c1ccc2c(c1)OCO2	0.32µM*	1.5µM*	0.32µM*	1µM*	x	x
Cc1cc(C=C2C(=O)CCCC2=O)c(C)n1-c1ccccc1	0%	17µM*	1%	2%	4%	0%
O=C(Nc1nc(-c2ccccn2)cs1)c1ccc2c(c1)OCCO2	1.8µM*	1.1µM*	2.8µM*	u	x	x
CCN(CC)S(=O)(=O)c1ccc(N=Nc2c(C)[nH]n(C(N)=S)c2=O)cc1	u	8.5µM*	u	16%	u	1%
CCCSc1ncc(Cl)c(C(=O)N(Cc2ccc(N(C)C)cc2)C2CCS(=O)(=O)C2)n1 (stereo unspecified)	x	-5%	x	x	-12%	x
Cc1onc(-c2ccccc2Cl)c1C(=O)Nc1sc2c(c1C#N)CCC2	1%	9%	0%	-9%	-96%	1%
Cc1cccc(Nc2nc(-c3ccc(O)cc3O)cs2)n1	4µM*	13µM*	3.2µM*	u	x	x
Cc1cc(=O)oc2cc(NC(=O)c3ccccc3OC(F)F)ccc12	3.2µM*	u	4µM*	u	x	x
O=C(Nc1ccncc1)c1cccc(F)c1	-1%	2%	0%	-9%	4%	4%
CCOc1ccccc1N(CC)C(=O)c1cc2c(=O)[nH]c3ccc(C)cc3c2s1	x	1%	x	x	1%	x

Bioassay records as filed in PubChem BioAssay.
